This is a sample that favours compounds with a hit; in the whole collection about 4.1% have one here.
hcDAF12 agonist = H. contortus DAF-12 activation, primary screen | HEK293 hcDAF-12 lit1-tk-luc reporter, luminescence; 0% DMSO, 100% Δ7-dafachronic acid | activation, % at 6.8 µM | 370,000 tested, 1.4% active | AID 652067;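 active = activation above the mean of all tested compounds plus 3 SD, cut at about 5.5% in these data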;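 also: 100% = response to 3 µM Δ7-dafachronic acid high control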
hgDAF12 agonist = agonists of H. glycines DAF-12 nuclear receptor; 370,000 tested, 1.8% active; HEK293 GAL4-hgDAF12 UAS-luciferase reporter, agonist luminescence; normalized to butyrate control; activation, % at 6.8 µM; AID 687014;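 active = activation above a cutoff set at the mean of all screened compounds plus 3 SD, cut at about 10% in these data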;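 also: 0% = DMSO wells and 100% = sodium butyrate wells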
DAX1 inh-1 = blocks DAX1 repression of SF-1 activated StAR promoter; HEK293T StAR-luciferase reporter, SF-1/DAX-1 repression relief; inhibition, % at 6.8 µM; 370,000 tested, 1.1% active; AID 652010;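 active = inhibition above the mean over all tested compounds plus 3 SD, cut at about 3.6% in these data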;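 also: 0% = DAX-1 cells with DMSO and 100% = cells lacking DAX-1 with DMSO; higher inhibition means more luminescence from relief of DAX-1 repression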
DAX1 inh-2 = NR0B1 (DAX1) inhibition | HEK293 Gal4-DAX1 luciferase reporter, luminescence | inhibition, % at 6.75 µM | AID 504766 | 340,000 tested, 0.99% active | P51843;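 active = inhibition above the mean over all tested compounds plus 3 SD, cut at about 4.2% in these data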;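 also: 0% = DAX1-transfected cells with DMSO and 100% = empty-vector control cells with DMSO; inhibition shows as a rise in luminescence from relieved DAX1 repression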
Target sequence (P51843 207-470 limits assumed): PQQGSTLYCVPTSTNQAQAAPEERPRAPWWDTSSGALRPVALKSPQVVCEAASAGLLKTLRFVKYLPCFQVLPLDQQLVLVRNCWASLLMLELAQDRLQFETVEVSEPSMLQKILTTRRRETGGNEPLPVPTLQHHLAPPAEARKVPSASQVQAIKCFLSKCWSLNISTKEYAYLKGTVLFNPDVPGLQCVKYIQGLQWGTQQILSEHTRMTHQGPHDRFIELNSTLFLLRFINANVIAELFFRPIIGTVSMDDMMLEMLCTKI
ssDAF12 agonist = S. stercoralis DAF-12 activation, primary screen; 370,000 tested, 1% active; activation, % at 6.8 µM; AID 652126; HEK293 ssDAF-12/GRIP1 lit1-tk-luc reporter, luminescence; % of 3 µM dafachronic acid response;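 active = activation above the mean over all tested compounds plus 3 SD, cut at about 0.9% in these data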;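 also: 0% = DMSO-only wells and 100% = 3 µM delta7-dafachronic acid wells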
DAX1 conf = NR0B1 (human) inhibition, confirmation; 2,400 tested, 87% active; HEK293T StAR-promoter luciferase reporter, SF-1/DAX-1 repression; shares compounds with DAX1 inh-1; AID 652134; inhibition, % at 6.8 µM;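 active = inhibition above the average of every tested compound plus 3 SD, cut at about 3.8% in these data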;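 also: 0% = DAX-1 cells with DMSO and 100% = no DAX-1 control cells with DMSO; active compounds raise luminescence by relieving repression of the StAR reporter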
SF1 mutant ctr = counter-screen for DAX1 inhibitors: nonselective inhibitors with SF-1 AF2 mutant; shares compounds with DAX1 inh-1; HEK293 StAR-luciferase, luminescence; inhibition, % at 6.8 µM; 2,400 tested, 78% active;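 active = inhibition above the mean of all tested compounds plus 3 SD, cut at about 3% in these data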;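 also: 0% = DAX-1 transfected cells with DMSO and 100% = cells without DAX-1 with DMSO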
LXRb hcDAF ctr = counter-screen for hcDAF-12 agonists: agonists of human LXR-beta | shares compounds with hcDAF12 agonist | HEK293 Gal4-LXR tk-luc reporter, luminescence, 24 h; normalized: DMSO 0%, positive control 100% | activation, % at 6.8 µM | 3,400 tested, under 10 active | AID 743027;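 active = mean percent activation of the reporter above a cutoff set as the average over tested compounds plus their standard deviation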
hcDAF12 conf = confirmation of H. contortus DAF-12 agonists | shares compounds with hcDAF12 agonist | HEK293 hcDAF-12 lit1-tk-luc reporter, luminescence; % of Δ7-dafachronic acid response | activation, % at 6.8 µM | 3,400 tested, 61% active;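 active = mean activation across triplicate tests above the threshold derived from the earlier primary screen, cut at about 5.5% in these data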;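 also: 0% = DMSO only wells and 100% = 3 µM Δ7-dafachronic acid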
hgDAF12 ag = confirmation of H. glycines DAF-12 agonists. shares compounds with hgDAF12 agonist. HEK293 GAL4-hgDAF12 luciferase reporter, agonist mode; percent of butyrate response. activation, % at 6.8 µM. 3,300 tested, 80% active;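 active = mean activation over triplicate wells above the hit cutoff derived from the earlier primary screen, cut at about 11% in these data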;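 also: 0% = DMSO low control and 100% = 2 mM sodium butyrate high control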
LXR ag 2 = LXR-beta agonism as DAF-12 counter-screen. shares compounds with hgDAF12 agonist. AID 743051. activation, % at 6.8 µM. HEK293 Gal4-LXR luciferase reporter, 24 h. 3,300 tested, under 10 active;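 active = mean activation of the triplicate above a set limit carried over from the primary screen, none filed active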
* marks the source's active call; other numbers are inactive results; . = no result shown.

SMILES	hcDAF12 agonist	hgDAF12 agonist	DAX1 inh-1	DAX1 inh-2	ssDAF12 agonist	DAX1 conf	SF1 mutant ctr	LXRb hcDAF ctr	hcDAF12 conf	hgDAF12 ag	LXR ag 2
CCN(CC)C(=O)CC[C@H]1CC[C@]2(CCCN(c3ccccc3)C2)O1	0	2	-2	.	-1	.	.	.	.	.	.
C=CCNc1ncnc2c1cnn2-c1ccc(Cl)cc1	4	15*	8.8*	1	0	16*	8.1*	.	.	27*	1
Cc1ccc(C(=O)Nc2ccc3nccnc3c2)cc1	9.0*	13*	5.3*	-2	1	17*	8.3*	2	7.7*	16*	1
O=C(Nc1ccccn1)c1ccc2c(c1)OCO2	4	22*	6.1*	0	0	6.8*	3.4*	.	.	13*	0
O=C(NCCSc1ccccn1)c1ccc(Cl)cc1Cl	4	15*	7.3*	1	0	11*	6.6*	.	.	18*	1
COCCCN=Cc1c(C)[nH]n(-c2ccc(Br)c(C)c2)c1=O	7.6*	18*	7.0*	0	1	16*	5.2*	2	11*	10	1
O=C(c1ccc(Cl)cc1)c1cnc(-c2ccccc2)s1	0	0	0	1	-1	.	.	.	.	.	.
C/C(=N/NC(=O)c1cccs1)c1cccc(N)c1	7.0*	16*	5.8*	6.0*	0	5.5*	2	1	4	10	0
Cc1ccc(-c2nc3ccc(C)cn3c2CC2CCCCC2)cc1	10*	21*	7.2*	.	2.2*	3.8*	3.2*	1	9.1*	11*	0
COc1ccc(/C=N/Nc2nc3ccccc3o2)cc1O	12*	15*	5.5*	0	1	5.4*	2	1	6.6*	7	1
COc1ccc(C(=O)Nc2nc3ccc(S(C)(=O)=O)cc3s2)cc1OC	-2	-2	-1	1	-2	.	.	.	.	.	.
Cc1cccc(C2Nc3ccccc3C(=O)N2NC(=O)c2ccc([N+](=O)[O-])cc2)n1 (stereo unspecified)	-2	-2	0	1	-1	.	.	.	.	.	.
Cc1ccc(/C=C2/C(=O)c3ccc(C(=O)O)cc3C2=O)o1	2	-1	0	3	-1	.	.	.	.	.	.
COc1ccccc1Cc1c(-c2ccccc2)nc2ccc(C)cn12	4	17*	5.2*	.	0	1	4.3*	.	.	8	0
O=c1cc(-c2ccccc2)oc2cc(O)cc(O)c12	0	15*	5.7*	2	-1	9.2*	2	.	.	13*	1
COc1cc(SC)ccc1C(=O)Nc1nccs1	12*	17*	4.7*	-1	1.3*	15*	5.6*	2	14*	17*	1
Cc1cc(NC(=O)c2ccc3nccnc3c2)ccc1Br	5	16*	5.6*	2	1	7.6*	4.7*	.	.	15*	1
Cc1ccc(NC(=O)C2C3CCCCC32)cc1[N+](=O)[O-] (stereo unspecified)	3	6	0	3	-1	.	.	.	.	.	.
CC1CCN(S(=O)(=O)c2ccc(NC(=O)CCN3C(=O)C4CC=CCC4C3=O)cc2)CC1 (stereo unspecified)	0	2	-2	0	-1	.	.	.	.	.	.
Clc1cc(Cl)cc(CN2CCN(c3ncc(Cc4ccccc4)cn3)CC2)c1	-1	-2	0	.	-1	.	.	.	.	.	.
C/C(=N\NC(=O)c1nn(C)c(C)c1Br)c1cccc(NC(=O)c2ccoc2C)c1	5.9*	16*	5.0*	3	0	1	1	.	.	5	0
COc1cc(SC)ccc1C(=O)Nc1ccc2c(c1)OCCO2	8.2*	14*	4.7*	0	1	9.2*	3.6*	2	7.2*	16*	1
O=C(OCc1csc(-c2ccccc2)n1)c1cccs1	2	4	1	1	-1	.	.	.	.	.	.
COc1cccc(C2NC(=S)N(Cc3ccccc3)C(C)=C2C(C)=O)c1 (stereo unspecified)	0	-2	0	.	-2	.	.	.	.	.	.
COC(=O)[C@]12C[C@H](CC(=O)N3CCSCC3)C(=O)N(Cc3ccc(Cl)cc3Cl)C1=C[C@H](COCc1ccccc1)O[C@@H]2C	0	1	0	.	-2	.	.	.	.	.	.
SMILES	hcDAF12 agonist	hgDAF12 agonist	DAX1 inh-1	DAX1 inh-2	ssDAF12 agonist	DAX1 conf	SF1 mutant ctr	LXRb hcDAF ctr	hcDAF12 conf	hgDAF12 ag	LXR ag 2
O=C(NCCSCc1ccccc1)c1ccccc1	-1	-1	0	-1	-2	.	.	.	.	.	.
CN(C)c1ccc(CNc2nc3ccccc3n2C)cc1	5	15*	4.8*	2	-1	8.6*	6.9*	.	.	17*	1
COC(=O)c1cc2c(c3c4cc(F)ccc4n(S(=O)(=O)c4ccc(C)cc4)c13)C(=O)N(c1ccc(OC)cc1)C2	1	2	0	.	0	.	.	.	.	.	.
Fc1ccc(Nc2ccc3ccccc3n2)c(F)c1	9.8*	15*	9.7*	-2	1.0*	14*	9.4*	2	9.4*	20*	1
O=C(CSc1nnc(-c2cccc(Cl)c2)n1Cc1ccco1)Nc1ccc2c(c1)OCO2	-2	-1	-2	.	-2	.	.	.	.	.	.
COC(=O)C1=C(C)N(C)C(=NCc2ccc(C(F)(F)F)cc2)NC1c1ccc(Cl)cc1 (stereo unspecified)	-1	-2	0	.	-1	.	.	.	.	.	.
O=C(c1ccccc1)c1coc(-c2ccccc2)c1	5	14*	7.5*	2	1	14*	5.0*	.	.	21*	1
COc1ccc(-c2cc(=NC(CC(C)C)C(=O)O)c3cc(C)ccc3o2)cc1 (stereo unspecified)	5	17*	5.2*	3	1	4.5*	5.2*	.	.	10	0
Oc1[nH]c2ccccc2c1C=Nc1ccc2c(c1)OCO2	7.0*	17*	6.6*	5.1*	1	16*	8.2*	1	6.8*	19*	1
O=[N+]([O-])c1cccc(COc2ccc(CN3CCCC3)cc2)c1	3	24*	4.5*	2	0	11*	6.8*	.	.	15*	1

Source: PubChem BioAssay (The Scripps Research Institute Molecular Screening Center)
